PNC inhibitor = High Content Assay for Compounds that inhibit the Assembly of the Perinucleolar Compartment | activity change (PNC), negative = inhibition, % at 10 µM | AID 2417, 2010 | 140,000 tested, 3.1% active | PC3M PTB-GFP, PNC prevalence imaging, 16 h; stronger effect = lower value;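 active = readout at or below -70, meaning at least 70% loss of cells showing the perinucleolar compartment, a nuclear body marking cancer cells; inconclusive = readout between -30 and a set limit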;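 also: plate controls were DMSO wells for no effect and camptothecin positive control wells for full effect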
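PC3M cells stably expressing PTB-GFP, 750–1000 cells/well, treated 16 h at 37 °C with compound (23 nl of library stock), in duplicate. After paraformaldehyde fixation and Hoechst stain, imaged at 20x; PNC prevalence scored by image analysis.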
GLA inh pH 4.5 = qHTS Assay for Inhibitors of Human alpha-Galactosidase at pH 4.5. Alpha-galactosidase A (Homo sapiens), P06280. purified enzyme, 4-MU-alpha-Gal fluorescence, pH 4.5. activity change, negative = inhibition, % at 105 µM. 230,000 tested, under 10 active;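 also: 0% = full activity with enzyme and -100% = basal without enzyme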
aGal spleen mod = qHTS Assay for Inhibitors and Activators of Human alpha-Galactosidase From Spleen Homogenate. Alpha-galactosidase A (Homo sapiens), P06280. human spleen homogenate, 4MU-alpha-Gal fluorescence, 40 min. Potency, µM (titrated, usually from 80 µM), without a hit: top-dose activity change, negative = inhibition, usual class: inhibitors. 240,000 tested, 0.008% active;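 also: potency is read from the fitted curve at half-maximal effect; 0% = enzyme with vehicle and -100% = no enzyme basal signal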
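Human spleen homogenate (1 ug) was the enzyme source, with 4-methylumbelliferyl-alpha-D-galactopyranoside (1 mM final) in pH 5.0 citrate buffer with 0.01% Tween-20. Compounds were titrated; after 40 min at 37C, NaOH/glycine stop, 4-MU fluorescence read; AC50 from Hill fits.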
HPGD inh = qHTS Assay for Inhibitors of HPGD (15-Hydroxyprostaglandin Dehydrogenase) | 15-hydroxyprostaglandin dehydrogenase [NAD(+)] (Homo sapiens), P15428 | purified HPGD, NADH fluorescence kinetic, PGE2 substrate | Potency, µM, without a hit: top-dose activity change, negative = inhibition, usual class: inhibitors | 150,000 tested, 4.3% active | AID 894, 2007; active = well fitted inhibition curve with a large enough effect, not every such curve was filed as active; inconclusive = small, poorly fitted or top-dose-only effect, or another doubt; inactive = no such curve, though single readings can be large or run the other way; also: potency is read from the fitted curve at half-maximal effect
Target sequence (P15428 whole entry, looked up): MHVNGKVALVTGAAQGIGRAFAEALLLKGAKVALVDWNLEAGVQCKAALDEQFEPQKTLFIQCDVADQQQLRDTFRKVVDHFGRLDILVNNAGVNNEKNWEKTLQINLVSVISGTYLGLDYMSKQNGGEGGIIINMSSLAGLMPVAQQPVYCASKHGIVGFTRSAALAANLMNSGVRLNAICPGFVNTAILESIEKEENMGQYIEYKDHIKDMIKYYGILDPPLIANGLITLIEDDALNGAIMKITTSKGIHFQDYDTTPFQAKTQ
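NADH formation kinetics: reaction with 30 uM PGE2 and 1 mM NAD+ (final), 20 nM enzyme, Tris-HCl pH 8 with Tween 20, after 15 min compound preincubation at room temperature. Fluorescence change, last versus first of five reads.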
ALOX12 inhib = qHTS Assay for Inhibitors of 12-hLO (12-human lipoxygenase). Polyunsaturated fatty acid lipoxygenase ALOX12 (Homo sapiens), P18054. purified 12-hLO, xylenol orange hydroperoxide absorbance. Potency, µM (series often up to 57.1 µM), for inactives: top-dose activity change, negative = inhibition, actives largely listed as inhibitors. 150,000 tested, 0.12% active; also: potency is read from the fitted curve at half-maximal effect; nearly all actives have a fitted effect of over 55% in size
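Hydroperoxide formation by human 12-lipoxygenase from 40 uM arachidonic acid was followed colorimetrically via ferric-xylenol orange complex, using the 573/405 nm absorbance ratio. Enzyme concentration was 150 nM, with 30 min reaction at room temperature.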
ALDH1A1 block = qHTS Assay for Inhibitors of Aldehyde Dehydrogenase 1 (ALDH1A1); Purified ALDH1A1, NADH fluorescence, propionaldehyde substrate; Potency, µM (titrated, usually from 75.3 µM), for the others: at the highest dose activity, negative = inhibition, most hits filed as inhibitors; 220,000 tested, 7.3% active; active = well fitted inhibition curve with a large enough effect, not every such curve was filed as active; inconclusive = small, poorly fitted or top-dose-only effect, or another doubt; inactive = no such curve, though single readings can be large or run the other way;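 also: potency is read from the fitted curve at half-maximal effect; plate controls were no enzyme wells and a reference inhibitor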
Target sequence (P00352 whole entry, looked up): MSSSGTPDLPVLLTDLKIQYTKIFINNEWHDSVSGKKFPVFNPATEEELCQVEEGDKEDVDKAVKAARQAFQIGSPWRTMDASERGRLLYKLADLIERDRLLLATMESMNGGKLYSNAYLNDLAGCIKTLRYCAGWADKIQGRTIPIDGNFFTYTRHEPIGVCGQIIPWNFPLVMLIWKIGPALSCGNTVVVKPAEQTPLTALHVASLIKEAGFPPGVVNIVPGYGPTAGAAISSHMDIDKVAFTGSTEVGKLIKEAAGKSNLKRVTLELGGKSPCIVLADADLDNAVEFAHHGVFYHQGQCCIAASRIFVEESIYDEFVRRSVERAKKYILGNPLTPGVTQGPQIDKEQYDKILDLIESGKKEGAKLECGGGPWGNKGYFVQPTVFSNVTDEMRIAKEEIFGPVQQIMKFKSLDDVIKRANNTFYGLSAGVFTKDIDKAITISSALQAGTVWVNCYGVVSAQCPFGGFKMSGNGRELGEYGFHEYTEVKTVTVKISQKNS
An asterisk follows results filed as active; ? = inconclusive; nt = not tested or not shown; [ ] = another dose, or the depositor's remark. In the library only some 10% were active in any assay of this set; here they are far more common. Unless noted, calls follow the shape of the dose curve; as a rule, active = well fitted curve in the direction sought with a large enough effect; inconclusive = small, poorly fitted or top-dose-only effect, or another doubt; inactive = no such curve, though single readings can be large; an effect the other way counts as inactive or inconclusive. Unless noted, % is scaled to controls: 0 for no effect and ±100 for the full control effect.

SMILES	PNC inhibitor	GLA inh pH 4.5	aGal spleen mod	HPGD inh	ALOX12 inhib	ALDH1A1 block
O=C(c1ccco1)N1CCN(c2ncnc3c2cnn3-c2ccccc2)CC1	15.3	7.2	15.1%	-7.4%	-0.7%	?
O=C(CC1SC(=O)N(c2ccccc2)C1=O)Nc1ccc(Cl)cc1 (stereo not given)	nt	-3.0	3.5%	nt	nt	nt
O[C@@](CCN1CCCCC1)(c1ccccc1)[C@@H]1C[C@H]2C=C[C@@H]1C2	nt	0.8	-5.6%[29.1 µM]	-2.5%	-0.5%[25.6 µM]	7.4%[20.9 µM]
CCNC(=O)COC(=O)CCC(=O)c1ccc(F)cc1	nt	-10.6	6.9%	nt	nt	nt
O=C1Nc2ccccc2C(=O)C1(Cl)Cc1ccccc1 (stereo not given)	36.2	-6.1	4.5%	7.08µM*	-14.7%	14.1µM*
S=C(Nc1cccc(Cl)c1)N1CCN(Cc2ccccc2)CC1	-80.1*	-1.4	-0.7%	-12.2%	-2.0%	-9.3%
COc1ccc(NC(=O)CC2SC(=Nc3ccccc3)NC2=O)c(OC)c1 (stereo not given)	?	5.2	-13.9%	-4.6%	-2.3%	-5.3%
C[C@@]1(C(NC(=O)Cc2ccccc2)c2ccc(-c3ccccc3)cc2)C[C@H]1C1CCCCC1 (stereo not given in full)	nt	-0.4	2.1%	-2.9%	2.6%	5.9%
Cc1cccc(Oc2ccccc2NC(=O)c2cnccn2)c1	20.8	-1.7	6.9%	-17.4%	9.0%	11.2µM*
COc1ccc2oc(=O)c(-c3csc(Nc4cccc(O)c4)n3)cc2c1	60.2	-6.7	-8.2%	-17.9%	-3.7%	-9.6%
CCC12CCCN3CCC4(C(=C(C(=O)OC)C1)Nc1ccccc14)C32 (stereo not given)	?	-9.8	13.0%	-21.9%	-10.6%	20µM*
CCCC(C)NC(=O)c1cc(C(=O)OC)cc([N+](=O)[O-])c1 (stereo not given)	-3.5	-5.8	5.9%	-3.9%	-0.2%	-4.4%
c1ccc(Nc2nc(-c3cccs3)cs2)nc1	22.3	2.0	-2.2%	-6.1%	-9.9%	-7.8%
COc1cccc(Cn2c(=O)c(-c3ccccc3)nc3cnc(N(C)C)nc32)c1	nt	nt	-3.1%	?	0.1%	?
COCCNCC(=O)Nc1ccc(C)c(S(=O)(=O)N2CCCCC2)c1	nt	1.0	-4.2%	nt	nt	-3.3%
N#CC(C#N)=C1C=C2C=C(N3CCCCCC3)CCC2CC1 (stereo not given)	-134.0*	-5.9	-4.0%	-10.7%	-20.9%	?
CCC1CCc2c(sc3ncnc(N4CCOCC4)c23)C1 (stereo not given)	-125.8*	-6.4	-7.5%	-27.4%	8.7%	-12.2%
CC1=C(C(=O)OCc2ccccc2)C(c2ccccc2)NC(=O)N1CCCCCC(=O)O (stereo not given)	-80.2*	4.8	-13.1%	-10.2%	-1.0%	-0.1%
CSCC[C@H](NC(=O)[C@H](CC(C)C)NC(=O)CNC(=O)[C@@H]1CCCN1C(=O)[C@H](Cc1ccccc1)NC(=O)[C@H](Cc1ccccc1)NC(=O)[C@H](CC(=O)O)NC(=O)[C@H](Cc1cnc[nH]1)NC(=O)[C@H](CCSC)NC(=O)[C@@H](N)CC(=O)O)C(N)=O	nt	nt	8.2%	nt	nt	nt
CC1(C)Cc2c(sc(NC(=O)c3ccco3)c2C(=O)O)CO1	-10.1	7.1	10.3%	-16.3%	-6.4%	?
CC1CCCN(CCOCCSc2ccccc2)C1 (stereo not given)	?	-0.7	2.9%	3.9%	-3.5%	-9.2%
O=C(COC(=O)c1ccc(Br)cc1)NCc1ccc(F)cc1	nt	-1.7	-12.1%	nt	nt	2.6%
CCOC(=O)c1ccc(NC(=O)CSc2nnc(CNc3ccc(C)cc3)n2C)cc1	-100.0*	3.3	-5.1%	-12.4%	-6.0%	0.8%
O=C1C(Cl)=C(N2CCCCC2)C(=O)N1Cc1ccccc1	-104.0*	3.8	-6.3%	-17.3%	-3.6%	?
Cc1ccn2cc(CCNC(=O)CC(C)(C)C)nc2c1	-100.0*	-1.5	-0.6%	?	1.1%	?
SMILES	PNC inhibitor	GLA inh pH 4.5	aGal spleen mod	HPGD inh	ALOX12 inhib	ALDH1A1 block
O=C(CNC(=O)c1ccccc1C(=O)O)c1ccccc1	22.3	3.8	-9.3%	-5.5%	-6.1%	25.1µM*
O=[N+]([O-])c1ccc(NC(=S)N2CCN(c3ccccc3)CC2)cc1	-16.4	-16.1	1.5%	-14.7%	0.4%	?
COc1ccc(C2c3c(ncn(CCN4CCOCC4)c3=N)Oc3ccc4ccccc4c32)cc1 (stereo not given)	45.6	-6.6	7.8%	-0.1%	-9.9%	10.0%
Cc1ccc(O)c(C2=Nc3ccccc3N=C(c3ccc([N+](=O)[O-])cc3)C2)c1	-12.2	-5.2	8.8%	-14.1%	1.8%	8.3%
CNc1nc(-c2c[nH]c3ccccc23)cs1	10.9	4.5	5.2%	-24.2%	-21.7%	7.08µM*
CCOc1ccc(NC(=O)CC2C(=O)N(c3ccc(OC)cc3)C(=S)N2Cc2ccccn2)cc1 (stereo not given)	nt	-15.1	2.4%	nt	nt	?
COc1ccc(S(=O)(=O)N2CCCC(C(=O)O)C2)cc1 (stereo not given)	?	8.4	6.6%	1.6%	14.1%	0.1%
CS(=O)(=O)c1ccc2nc(NC(=O)Oc3ccccc3)sc2c1	10.5	5.5	-5.1%	-21.2%	0.9%	3.16µM*
CCC(=O)N1c2ccccc2-c2nnc(SC)nc2OC1c1ccc(N(C)C)cc1 (stereo not given)	19.3	0.9	-1.3%	-4.7%	-3.0%	15.8µM*
N/C(=N/OS(=O)(=O)c1ccc([N+](=O)[O-])cc1)c1ccncc1	nt	-10.6	3.1%	nt	nt	31.6µM*
N#Cc1c(NC(=S)NC(=O)c2ccccc2)sc2c1CCCC2	?	-5.8	?	25.1µM*	-2.0%	3.16µM*
CCn1c(/C=C/Nc2ccccc2)[n+](CC)c2cc(Cl)c(Cl)cc21	-96.0*	-1.6	8.3%	-2.3%	-0.8%	9.1%
CC1CCN(C(C)C(=O)Nc2ccccc2-c2ccccc2)CC1 (stereo not given)	69.2	-5.9	4.0%	-1.5%	-4.7%	-10.8%
COc1ccccc1/C=C(/C(=O)OCC(=O)N(C)Cc1ccccc1)c1ccccc1	12.4	0.6	-4.1%	-6.4%	-1.4%	4.2%
CC(C)(C)NC[C@@H](O)COc1nsnc1N1CCOCC1	nt	0.0	9.2%	-11.8%	-4.2%	7.0%
Cc1cnc(CNc2ccnc(-c3ccc(N(C)C)cc3)n2)cn1	nt	-6.3	-18.6%	?	-1.3%	?
Cc1ccc(N2C(=O)C3CC(c4ccccc4)=C4C5C=CC(C6C(=O)N(c7ccc(C)cc7)C(=O)C56)C4C3C2=O)cc1 (stereo not given)	?	-6.8	5.4%	-7.1%	-1.8%	1.12µM*
Cc1ccc(-n2c(C)cc(/C=N/NC(=O)c3ccncc3)c2C)c(C)c1	-20.9	-15.2	1.6%	-14.7%	-9.5%	12.6µM*

Source: PubChem
